Source: PubChem BioAssay
HEK293 tox = qHTS of GLP-1 Receptor Inverse Agonists: Cytotox Screen | HEK293 cAMP-luciferase reporter cells, luminescence, 24 h | Potency, µM (titrated, usually from 38.3 µM), actives largely listed as inhibitors | actives 0.13% (n = 410,000) | AID 624418, 2012;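 further: loss of luciferase light is scored as toxicity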
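Step one: seed cells (200 cells/uL, DMEM with 10% Nu serum, 1% pen-strep). Step two: 12-hour incubation at 37 deg C. Step three: pin 23 nL compound, incubate 24 hr. Step four: add luciferase reagent, read luminescence 12 min later.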
GLP-1R agonist = qHTS of GLP-1 Receptor Agonists | Glucagon-like peptide 1 receptor (Homo sapiens), P43220 | HEK293 GLP-1R CRE-luciferase, luminescence, 4-6 h; cells express a hypersensitive GLP-1R form | Potency, µM (titrated, usually from 45.6 µM), actives largely listed as activators | actives 0.007% (n = 380,000)
Target sequence (P43220 whole entry, looked up): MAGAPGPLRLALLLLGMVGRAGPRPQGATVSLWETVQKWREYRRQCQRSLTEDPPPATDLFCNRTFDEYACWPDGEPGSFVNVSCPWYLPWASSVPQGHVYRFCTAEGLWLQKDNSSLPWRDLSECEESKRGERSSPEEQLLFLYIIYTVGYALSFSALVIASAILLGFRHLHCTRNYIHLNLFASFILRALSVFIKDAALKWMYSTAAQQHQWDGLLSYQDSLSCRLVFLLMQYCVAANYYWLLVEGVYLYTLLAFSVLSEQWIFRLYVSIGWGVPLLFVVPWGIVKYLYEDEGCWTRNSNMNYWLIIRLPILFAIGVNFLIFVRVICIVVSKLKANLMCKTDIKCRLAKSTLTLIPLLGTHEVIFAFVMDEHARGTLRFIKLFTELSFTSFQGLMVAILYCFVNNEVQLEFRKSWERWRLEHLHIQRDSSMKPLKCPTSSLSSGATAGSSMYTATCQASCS
BRCA1 expr act = qHTS Assay to Identify Small Molecule Activators of BRCA1 Expression; Potency, µM (series often up to 46.1 µM), most hits filed as activators; MCF7-BRCA1-FFLuc reporter, luminescence, 48 h; response scale: scaled: vehicle 0%, 10 µM genistein 100%; actives 1.1% (n = 380,000); further: nearly all actives have a fitted effect of over 80% in size
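Luminescence from a BRCA1-driven firefly luciferase in MCF7 cells was read after 48 h compound exposure at 37 C. Data normalized against DMSO and a 10microM genistein activation control, then curve-fitted across the titration.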
GLP-1R inv ag = qHTS of GLP-1 Receptor Inverse Agonists (Inhibition Mode); Glucagon-like peptide 1 receptor (Homo sapiens), P43220; HEK293 GLP-1R CRE-luciferase, luminescence, 24 h; GLP-1R form is constitutively active; Potency, µM (doses to about 38.3 µM), most hits filed as inhibitors; actives 1.6% (n = 410,000); AID 624417, 2012; further: nearly all actives have a fitted effect of over 55% in size
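Inverse agonists were sought by their lowering of basal cAMP reporter luciferase output in HEK293 cells stably carrying constitutively active human GLP-1R, after 24 h compound treatment.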
Hits are given with their value; [ ] = dose if it differs, or a comment. This is a sample that favours compounds with a hit; in the whole collection about 2.6% have one here. The call rests on the fitted dose curve; in most records, active means well fitted curve in the direction sought with a large enough effect; inconclusive means small, poorly fitted or top-dose-only effect, or another doubt; inactive means no such curve, though single readings can be large; an effect the other way counts as inactive or inconclusive.

Screening CCOC(=O)c1c(NC(C)=O)c2c3c(sc2n1Cc1cc(C)ccc1C)CCCC3 returned HEK293 tox inactive and GLP-1R inv ag inactive.
For COc1cc(Br)ccc1C1CC(=O)C(C)C(c2ccc(Br)cc2OC)N1 (stereo not drawn) the results were HEK293 tox inactive, GLP-1R agonist inactive, BRCA1 expr act inactive and GLP-1R inv ag 10µM.
CCc1ccc(NC(=O)c2cc3nc(-c4ccc(C)cc4)cc(C(F)(F)F)n3n2)cc1 was read as HEK293 tox inactive, GLP-1R agonist inactive, BRCA1 expr act inactive and GLP-1R inv ag inactive.
COc1ccc(CNC(=S)NC(C)CCc2ccccc2)cc1 (stereo not drawn) was read as HEK293 tox inconclusive, GLP-1R agonist inactive, BRCA1 expr act inactive and GLP-1R inv ag 10µM.
`Oc1ccc(-c2cnc3c(Nc4cccc(OC(F)(F)C(F)F)c4)nccn23)cc1` gave HEK293 tox inactive, GLP-1R agonist inactive, BRCA1 expr act inactive and GLP-1R inv ag inconclusive.
`CN(C(=O)/C=C/c1ccc2c(c1)OCO2)c1ccccc1` gave HEK293 tox inactive[7.66 µM], GLP-1R agonist inactive, BRCA1 expr act 3.16µM and GLP-1R inv ag inactive[7.66 µM].
Screening Cc1cccc(-c2nnc(C3CCN(S(=O)(=O)c4cccc(Cl)c4)CC3)o2)c1 returned HEK293 tox inactive and GLP-1R inv ag inconclusive.
`C(=N\N(c1ccccc1)c1ccccc1)/c1ccc2c(c1)OCO2` gave HEK293 tox inactive, GLP-1R agonist inactive, BRCA1 expr act inactive and GLP-1R inv ag inconclusive.
For CCOC(=O)c1ccc2[nH]c3c(c2c1)CCCCC3=O the results were HEK293 tox inactive, GLP-1R agonist inactive, BRCA1 expr act 3.98µM and GLP-1R inv ag inactive.
Screening COc1ccccc1N1CCN(C(=O)c2ccc3c(c2)CCN3S(=O)(=O)c2ccccc2)CC1 returned HEK293 tox inactive, GLP-1R agonist inactive, BRCA1 expr act inactive and GLP-1R inv ag 7.9µM.
Screening Cc1ccc(CCNC(=O)CSCc2nc(-c3ccc(C)cc3)oc2C)cc1 returned HEK293 tox inactive and GLP-1R inv ag inactive.
For COc1ccc2c(c1)nc(N)n2Cc1ccccc1 the results were HEK293 tox inactive, GLP-1R agonist inactive, BRCA1 expr act inactive and GLP-1R inv ag inactive.
`O=[N+]([O-])c1ccc(C2CCCC/C2=N\OCc2cccc(F)c2)c([N+](=O)[O-])c1` (stereo not drawn) gave HEK293 tox inactive, GLP-1R agonist inactive, BRCA1 expr act inactive and GLP-1R inv ag 10µM.
For COc1ccc(N2CCN(CC(O)COc3ccc(C(C)C)c(C)c3)CC2)cc1 (stereo not drawn) the results were HEK293 tox inconclusive and GLP-1R inv ag 12.6µM.
`COc1ccc(C(=O)NC2CC2)cc1OC1CCN(Cc2ccc(F)cc2Cl)CC1` gave HEK293 tox inconclusive, GLP-1R agonist inactive, BRCA1 expr act inactive and GLP-1R inv ag 10µM.
`Cc1cccc(N2CCN(S(=O)(=O)c3cc(C(=O)Nc4ccc(Oc5ccccc5)cc4)ccc3F)CC2)c1C` gave HEK293 tox inactive and GLP-1R inv ag inconclusive.
Cc1ccc(SCC(=O)Nc2ccccc2C(=O)O)cc1 was read as HEK293 tox inactive, GLP-1R agonist inactive, BRCA1 expr act 4.5µM and GLP-1R inv ag inactive.
For Cc1occc1C(=O)NNC(=O)c1ccccc1C(=O)O the results were HEK293 tox inactive, GLP-1R agonist inactive, BRCA1 expr act 10µM and GLP-1R inv ag inactive.
COc1ccc(NC(=O)CCc2nnc3n(C)c(=O)c4sccc4n23)cc1 was read as HEK293 tox inactive and GLP-1R inv ag inactive.
For Cc1cc(C)cc(NC(=O)N2CCC(CN3CCc4ccccc4C3)CC2)c1 the results were HEK293 tox inactive and GLP-1R inv ag inactive.
`CCNC(=O)c1cccc(NC(=O)c2cc(C3CC3)nc3c2cnn3C(C)C)c1` gave HEK293 tox inactive, GLP-1R agonist inactive, BRCA1 expr act inactive and GLP-1R inv ag 10µM.
`O=C(c1ccc(F)cc1)c1ccc(N2CCCC2)cc1` gave HEK293 tox inactive, GLP-1R agonist inactive, BRCA1 expr act 3.16µM and GLP-1R inv ag inconclusive.
O=C(NC1CCCC1)C(c1ccccc1)N(Cc1ccc2c(c1)OCO2)C(=O)Cc1cccs1 (stereo not drawn) was read as HEK293 tox inactive, GLP-1R agonist inactive, BRCA1 expr act inactive and GLP-1R inv ag 10µM.
For Cc1c(C(=O)N(Cc2ccccc2)C(C)C)cnn1-c1ccccc1 the results were HEK293 tox inactive, GLP-1R agonist inactive, BRCA1 expr act inactive and GLP-1R inv ag inconclusive.
O=C(CCc1ccccc1)NCCSc1ccccc1 was read as HEK293 tox inactive, GLP-1R agonist inactive, BRCA1 expr act 5.6µM and GLP-1R inv ag inconclusive.
For CC(=O)N1CCc2cc(S(=O)(=O)NCCC(=O)Nc3ccc4c(c3)OCCO4)ccc21 the results were HEK293 tox inactive, GLP-1R agonist inactive, BRCA1 expr act 11µM and GLP-1R inv ag inactive.
COc1ccc(N2CCN(CC(O)COc3ccc(C)c(C)c3)CC2)cc1 (stereo not drawn) was read as HEK293 tox inactive, GLP-1R agonist inactive, BRCA1 expr act inactive and GLP-1R inv ag inconclusive.
For COc1cc(/C=N/Nc2ccc(F)cc2F)cc(OC)c1O the results were HEK293 tox inactive, GLP-1R agonist inactive, BRCA1 expr act inactive and GLP-1R inv ag inconclusive.
For O=C(CSCc1cccc(F)c1)NCc1ccccc1 the results were HEK293 tox inactive, GLP-1R agonist inactive, BRCA1 expr act 11µM and GLP-1R inv ag inactive.
`COc1ccc(Cl)cc1NC(=O)CN1CCc2ccccc21` gave HEK293 tox inactive, GLP-1R agonist inactive, BRCA1 expr act inactive and GLP-1R inv ag 10µM.
Screening NC1CCN(c2cccc(Cl)n2)CC1 returned GLP-1R agonist inactive.
For CCN(c1ccccc1)S(=O)(=O)c1ccc(OC)c(NC(=O)Cc2ccccc2OC)c1 the results were HEK293 tox inactive, GLP-1R agonist inactive, BRCA1 expr act inactive and GLP-1R inv ag 10µM.
O=C(c1ccccc1)N1CCC(=O)N1c1ccccc1 was read as HEK293 tox inactive, GLP-1R agonist inactive, BRCA1 expr act inactive and GLP-1R inv ag inactive.
Cc1ccccc1NC(=S)NCCc1ccccc1 was read as HEK293 tox inactive, GLP-1R agonist inactive, BRCA1 expr act inactive and GLP-1R inv ag inactive.
Screening CC(=O)Nc1nnc(SCc2cc(=O)c3cccc(Cl)c3[nH]2)s1 returned HEK293 tox inactive and GLP-1R inv ag inactive.
Screening CN(C)c1ccc(CNC(=O)c2sc3ncccc3c2-n2cccc2)cc1 returned HEK293 tox inactive and GLP-1R inv ag inactive.
